# Experiments:
# Test in all cases: DAPPL (digital affinity profiling via proximity ligation, sequencing); 10 mM Tris-HCl pH 7.5, 50 mM NaCl, 1 mM DTT, 4% glycerol, room temperature, 30 min; GST-TFs on glutathione beads, 16-mer random dsDNA library, 0.1% formaldehyde crosslink after washing; high values mean tight binding
# [1] = target: T1, FEV (Homo sapiens, UniProt Q99581 1-238); details: protein: recombinant; tags: N-terminal GST; dsDNA, one strand shown
# T1 sequence: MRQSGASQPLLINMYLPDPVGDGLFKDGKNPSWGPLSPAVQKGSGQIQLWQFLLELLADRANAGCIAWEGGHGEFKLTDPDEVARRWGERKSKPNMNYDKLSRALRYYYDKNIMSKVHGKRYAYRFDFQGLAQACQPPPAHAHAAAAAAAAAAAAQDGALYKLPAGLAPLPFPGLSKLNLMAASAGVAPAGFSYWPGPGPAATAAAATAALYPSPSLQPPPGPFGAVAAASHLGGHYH
# Outline: (§1)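 The binding signal reported is, for every hexamer, its read frequency for a factor over its read frequency for the tag-only sample. Reads came from pools of yeast-expressed, GST-fused human transcription factors on glutathione beads, barcoded with DNA and mixed with that sample, which were incubated with 200 nmole of a random double-stranded 16-mer DNA library in Tris/NaCl/DTT/glycerol buffer at room temperature for 30 min. After washing, the pools were crosslinked with 0.1% formaldehyde, proximity-ligated with BsaI/T4 ligase for 1 h at 37 °C, PCR-amplified and sequenced on an Illumina NextSeq500.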
# [2] = target: ETV5 (Homo sapiens, UniProt P41161 1-510); details: protein: recombinant; tags: N-terminal GST; dsDNA, one strand shown
# Outline: as §1
# [3] = target: HSF1 (Homo sapiens, UniProt Q00613 1-529); details: protein: recombinant; tags: N-terminal GST; chain copies: 3; dsDNA, one strand shown
# Outline: as §1
# [4] = target: T2, SPIC (Homo sapiens, UniProt Q8N5J4 1-248); details: protein: recombinant; tags: N-terminal GST; dsDNA, one strand shown
# T2 sequence: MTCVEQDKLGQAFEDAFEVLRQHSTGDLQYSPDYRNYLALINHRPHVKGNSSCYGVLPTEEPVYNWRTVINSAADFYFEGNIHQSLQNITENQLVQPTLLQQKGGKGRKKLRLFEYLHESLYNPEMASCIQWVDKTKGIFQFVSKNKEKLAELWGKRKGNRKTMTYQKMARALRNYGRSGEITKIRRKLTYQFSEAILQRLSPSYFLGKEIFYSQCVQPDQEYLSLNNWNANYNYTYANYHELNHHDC
# Outline: as §1
# [5] = target: ELF4 (Homo sapiens, UniProt Q99607 1-663); details: protein: recombinant; tags: N-terminal GST; dsDNA, one strand shown
# Outline: as §1
# [6] = target: T3, ELK4 (Homo sapiens, UniProt P28324-2 1-405); details: protein: recombinant; tags: N-terminal GST; dsDNA, one strand shown
# T3 sequence: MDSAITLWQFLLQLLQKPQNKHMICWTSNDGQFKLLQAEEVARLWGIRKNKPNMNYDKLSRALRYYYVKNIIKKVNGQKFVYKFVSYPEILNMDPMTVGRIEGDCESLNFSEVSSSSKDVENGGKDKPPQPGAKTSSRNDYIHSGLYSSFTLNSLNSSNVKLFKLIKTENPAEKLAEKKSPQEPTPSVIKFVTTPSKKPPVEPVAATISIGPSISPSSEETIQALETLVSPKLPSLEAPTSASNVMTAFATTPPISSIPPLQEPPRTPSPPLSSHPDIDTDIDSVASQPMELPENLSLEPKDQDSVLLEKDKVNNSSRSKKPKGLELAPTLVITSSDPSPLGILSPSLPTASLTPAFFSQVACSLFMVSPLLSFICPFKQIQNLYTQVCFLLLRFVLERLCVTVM
# Outline: as §1
# [7] = target: T4, ETV2 (Homo sapiens, UniProt O00321 1-342); details: protein: recombinant; tags: N-terminal GST; dsDNA, one strand shown
# T4 sequence: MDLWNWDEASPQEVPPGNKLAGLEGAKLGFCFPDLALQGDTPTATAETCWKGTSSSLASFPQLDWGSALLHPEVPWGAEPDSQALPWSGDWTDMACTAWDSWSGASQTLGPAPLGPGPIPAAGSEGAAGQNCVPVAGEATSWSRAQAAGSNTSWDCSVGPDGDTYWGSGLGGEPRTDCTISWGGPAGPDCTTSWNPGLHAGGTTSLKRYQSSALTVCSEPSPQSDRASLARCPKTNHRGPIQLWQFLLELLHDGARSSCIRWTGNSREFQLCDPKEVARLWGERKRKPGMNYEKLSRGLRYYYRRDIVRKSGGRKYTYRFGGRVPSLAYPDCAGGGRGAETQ
# Outline: as §1
# [8] = target: T5, ELF3 (Homo sapiens, UniProt P78545 1-371); details: protein: recombinant; tags: N-terminal GST; dsDNA, one strand shown
# T5 sequence: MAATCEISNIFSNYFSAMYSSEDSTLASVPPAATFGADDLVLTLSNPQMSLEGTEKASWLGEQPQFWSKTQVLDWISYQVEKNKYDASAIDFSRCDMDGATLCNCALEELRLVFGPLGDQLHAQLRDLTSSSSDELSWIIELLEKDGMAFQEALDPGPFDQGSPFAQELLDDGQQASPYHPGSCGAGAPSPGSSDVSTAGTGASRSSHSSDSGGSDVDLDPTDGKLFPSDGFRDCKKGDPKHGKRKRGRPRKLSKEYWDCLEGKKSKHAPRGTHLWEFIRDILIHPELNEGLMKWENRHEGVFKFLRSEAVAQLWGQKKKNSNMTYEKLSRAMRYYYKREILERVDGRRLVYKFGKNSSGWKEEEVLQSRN
# Outline: as §1
# [9] = target: CRX (Homo sapiens, UniProt O43186 1-299); details: protein: recombinant; tags: N-terminal GST; dsDNA, one strand shown
# Outline: as §1
# [10] = target: ETV1 (Homo sapiens, UniProt P50549 1-477); details: protein: recombinant; tags: N-terminal GST; dsDNA, one strand shown
# Outline: as §1
# [11] = target: T6, ERF (Homo sapiens, UniProt P50548 1-548); details: protein: recombinant; tags: N-terminal GST; dsDNA, one strand shown
# T6 sequence: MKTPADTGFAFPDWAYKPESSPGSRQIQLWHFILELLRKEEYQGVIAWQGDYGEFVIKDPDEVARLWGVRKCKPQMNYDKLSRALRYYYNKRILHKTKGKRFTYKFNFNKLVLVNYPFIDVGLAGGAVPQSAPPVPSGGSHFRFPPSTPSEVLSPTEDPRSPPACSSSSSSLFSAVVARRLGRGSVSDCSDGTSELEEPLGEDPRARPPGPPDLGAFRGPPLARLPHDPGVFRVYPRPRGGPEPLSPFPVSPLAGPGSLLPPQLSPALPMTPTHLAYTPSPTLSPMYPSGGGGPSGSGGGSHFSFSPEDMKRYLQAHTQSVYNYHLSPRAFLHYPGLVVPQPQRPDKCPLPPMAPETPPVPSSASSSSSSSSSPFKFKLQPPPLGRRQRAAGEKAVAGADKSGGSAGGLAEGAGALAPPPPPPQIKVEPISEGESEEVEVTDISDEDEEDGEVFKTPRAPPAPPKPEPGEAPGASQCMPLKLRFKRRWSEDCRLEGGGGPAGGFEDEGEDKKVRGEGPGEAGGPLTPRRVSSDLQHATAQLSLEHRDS
# Outline: as §1
# [12] = target: T7, ETV3L (Homo sapiens, UniProt Q6ZN32 1-361); details: protein: recombinant; tags: N-terminal GST; dsDNA, one strand shown
# T7 sequence: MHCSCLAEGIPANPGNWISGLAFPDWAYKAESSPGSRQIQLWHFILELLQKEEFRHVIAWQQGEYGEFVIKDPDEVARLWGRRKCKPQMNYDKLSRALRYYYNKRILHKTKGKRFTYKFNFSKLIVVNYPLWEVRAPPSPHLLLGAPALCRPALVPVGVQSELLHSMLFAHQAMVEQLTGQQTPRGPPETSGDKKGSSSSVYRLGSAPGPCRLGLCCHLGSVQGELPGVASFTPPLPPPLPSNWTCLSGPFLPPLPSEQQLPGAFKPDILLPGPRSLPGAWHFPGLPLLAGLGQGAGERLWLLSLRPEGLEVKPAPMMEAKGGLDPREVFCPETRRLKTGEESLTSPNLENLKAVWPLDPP
# Outline: as §1
# [13] = target: T8, ETS2 (Homo sapiens, UniProt P15036 1-469); details: protein: recombinant; tags: N-terminal GST; dsDNA, one strand shown
# T8 sequence: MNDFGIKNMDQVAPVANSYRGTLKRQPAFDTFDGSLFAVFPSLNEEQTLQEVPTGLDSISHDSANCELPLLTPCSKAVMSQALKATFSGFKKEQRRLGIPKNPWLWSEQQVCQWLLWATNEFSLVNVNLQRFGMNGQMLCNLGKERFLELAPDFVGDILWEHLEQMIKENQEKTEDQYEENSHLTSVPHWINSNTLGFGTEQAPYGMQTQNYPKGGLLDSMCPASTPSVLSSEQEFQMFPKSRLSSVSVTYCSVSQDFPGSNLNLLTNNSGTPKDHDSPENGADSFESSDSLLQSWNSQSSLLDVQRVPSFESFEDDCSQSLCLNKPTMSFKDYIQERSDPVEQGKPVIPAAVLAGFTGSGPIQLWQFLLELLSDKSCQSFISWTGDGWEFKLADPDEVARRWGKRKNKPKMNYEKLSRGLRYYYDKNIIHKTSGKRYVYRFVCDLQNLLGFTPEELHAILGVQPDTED
# Outline: as §1
# [14] = target: T9, SPDEF (Homo sapiens, UniProt O95238 1-335); details: protein: recombinant; tags: N-terminal GST; dsDNA, one strand shown
# T9 sequence: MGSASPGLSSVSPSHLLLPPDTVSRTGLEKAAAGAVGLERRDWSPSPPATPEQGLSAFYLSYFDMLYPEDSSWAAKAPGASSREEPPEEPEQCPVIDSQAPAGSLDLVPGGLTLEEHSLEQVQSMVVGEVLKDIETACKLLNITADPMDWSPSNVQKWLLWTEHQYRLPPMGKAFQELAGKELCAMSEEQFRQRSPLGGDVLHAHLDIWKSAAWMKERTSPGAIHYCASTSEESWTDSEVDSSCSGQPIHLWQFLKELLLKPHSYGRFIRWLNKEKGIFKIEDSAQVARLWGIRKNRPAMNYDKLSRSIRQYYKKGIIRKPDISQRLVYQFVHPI
# Outline: as §1
# [15] = target: T10, ETV7 (Homo sapiens, UniProt Q9Y603 1-341); details: protein: recombinant; tags: N-terminal GST; dsDNA, one strand shown
# T10 sequence: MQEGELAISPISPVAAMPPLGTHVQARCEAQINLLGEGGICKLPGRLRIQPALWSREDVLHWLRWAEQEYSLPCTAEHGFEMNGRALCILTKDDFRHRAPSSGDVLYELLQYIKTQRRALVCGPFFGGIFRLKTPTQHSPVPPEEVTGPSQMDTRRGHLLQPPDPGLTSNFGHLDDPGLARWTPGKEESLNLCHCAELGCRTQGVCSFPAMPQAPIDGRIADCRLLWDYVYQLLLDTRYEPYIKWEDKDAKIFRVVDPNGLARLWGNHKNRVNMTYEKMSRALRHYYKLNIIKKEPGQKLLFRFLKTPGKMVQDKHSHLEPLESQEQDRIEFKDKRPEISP
# Outline: as §1
# [16] = target: T11, ELF5 (Homo sapiens, UniProt Q9UKW6-2 1-255); details: protein: recombinant; tags: N-terminal GST; dsDNA, one strand shown
# T11 sequence: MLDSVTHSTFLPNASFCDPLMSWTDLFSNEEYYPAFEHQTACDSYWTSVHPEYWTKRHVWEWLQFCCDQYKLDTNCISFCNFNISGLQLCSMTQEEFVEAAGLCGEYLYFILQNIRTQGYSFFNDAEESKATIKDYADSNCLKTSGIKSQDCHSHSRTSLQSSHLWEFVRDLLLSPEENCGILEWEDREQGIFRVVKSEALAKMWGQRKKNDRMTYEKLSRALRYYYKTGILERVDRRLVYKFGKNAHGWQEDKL
# Outline: as §1
# [17] = target: T12, ETV3 (Homo sapiens, UniProt P41162-2 1-143); details: protein: recombinant; tags: N-terminal GST; dsDNA, one strand shown
# T12 sequence: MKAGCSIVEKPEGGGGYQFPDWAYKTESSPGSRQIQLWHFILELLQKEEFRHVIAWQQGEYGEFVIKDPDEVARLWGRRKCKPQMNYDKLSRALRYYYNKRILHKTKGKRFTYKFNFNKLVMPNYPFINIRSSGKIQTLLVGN
# Outline: as §1
# [18] = target: ETV6 (Homo sapiens, UniProt P41212 1-452); details: protein: recombinant; tags: N-terminal GST; dsDNA, one strand shown
# Outline: as §1
# Sequence of HSF1 (Q00613 whole entry): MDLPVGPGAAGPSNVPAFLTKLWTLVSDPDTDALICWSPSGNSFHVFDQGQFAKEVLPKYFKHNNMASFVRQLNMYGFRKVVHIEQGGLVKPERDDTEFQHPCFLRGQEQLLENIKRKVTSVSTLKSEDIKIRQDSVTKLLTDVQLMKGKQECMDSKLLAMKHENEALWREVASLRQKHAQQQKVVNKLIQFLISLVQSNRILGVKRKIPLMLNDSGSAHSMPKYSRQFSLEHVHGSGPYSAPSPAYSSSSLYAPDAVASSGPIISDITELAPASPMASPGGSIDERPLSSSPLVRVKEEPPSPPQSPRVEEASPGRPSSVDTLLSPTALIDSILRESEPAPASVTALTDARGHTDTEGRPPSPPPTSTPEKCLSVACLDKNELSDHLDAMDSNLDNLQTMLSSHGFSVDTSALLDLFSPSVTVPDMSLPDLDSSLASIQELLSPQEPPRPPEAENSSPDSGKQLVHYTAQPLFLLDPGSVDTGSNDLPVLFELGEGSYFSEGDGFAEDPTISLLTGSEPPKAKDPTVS
# Sequence of CRX (O43186 whole entry): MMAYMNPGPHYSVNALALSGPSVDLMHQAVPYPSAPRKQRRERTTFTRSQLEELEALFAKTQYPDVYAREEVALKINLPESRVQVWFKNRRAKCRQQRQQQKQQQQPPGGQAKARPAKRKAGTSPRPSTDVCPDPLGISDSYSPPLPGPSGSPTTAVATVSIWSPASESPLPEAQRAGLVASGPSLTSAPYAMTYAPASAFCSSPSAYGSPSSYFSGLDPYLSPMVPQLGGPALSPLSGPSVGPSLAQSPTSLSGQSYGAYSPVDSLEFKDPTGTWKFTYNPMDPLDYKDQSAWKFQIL
# Sequence of ETV5 (P41161 whole entry): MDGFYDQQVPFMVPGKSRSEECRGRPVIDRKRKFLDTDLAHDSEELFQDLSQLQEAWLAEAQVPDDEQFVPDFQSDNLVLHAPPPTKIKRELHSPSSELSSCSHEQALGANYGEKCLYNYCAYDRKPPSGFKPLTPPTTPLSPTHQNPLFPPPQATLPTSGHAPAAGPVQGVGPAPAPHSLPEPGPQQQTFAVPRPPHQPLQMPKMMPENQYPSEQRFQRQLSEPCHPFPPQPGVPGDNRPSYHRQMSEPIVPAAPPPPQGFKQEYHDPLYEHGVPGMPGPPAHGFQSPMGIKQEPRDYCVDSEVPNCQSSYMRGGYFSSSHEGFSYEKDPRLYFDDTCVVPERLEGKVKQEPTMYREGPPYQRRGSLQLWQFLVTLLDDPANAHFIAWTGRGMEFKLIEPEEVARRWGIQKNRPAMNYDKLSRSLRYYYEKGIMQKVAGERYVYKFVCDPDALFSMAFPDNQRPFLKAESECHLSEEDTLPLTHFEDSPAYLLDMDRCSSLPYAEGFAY
# Sequence of ETV6 (P41212 whole entry): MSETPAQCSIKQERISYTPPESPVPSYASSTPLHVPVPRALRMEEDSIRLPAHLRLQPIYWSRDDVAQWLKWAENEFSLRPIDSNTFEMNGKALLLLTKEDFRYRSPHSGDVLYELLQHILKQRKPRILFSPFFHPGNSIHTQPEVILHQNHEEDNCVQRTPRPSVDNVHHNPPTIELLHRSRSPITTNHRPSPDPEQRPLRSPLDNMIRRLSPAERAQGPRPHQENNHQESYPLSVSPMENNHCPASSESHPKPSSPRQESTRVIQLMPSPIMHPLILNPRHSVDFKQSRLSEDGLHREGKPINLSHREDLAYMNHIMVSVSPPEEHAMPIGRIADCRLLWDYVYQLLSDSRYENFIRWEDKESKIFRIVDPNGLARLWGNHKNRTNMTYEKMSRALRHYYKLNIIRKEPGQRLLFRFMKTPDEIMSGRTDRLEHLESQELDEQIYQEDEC
# Sequence of ETV1 (P50549 whole entry): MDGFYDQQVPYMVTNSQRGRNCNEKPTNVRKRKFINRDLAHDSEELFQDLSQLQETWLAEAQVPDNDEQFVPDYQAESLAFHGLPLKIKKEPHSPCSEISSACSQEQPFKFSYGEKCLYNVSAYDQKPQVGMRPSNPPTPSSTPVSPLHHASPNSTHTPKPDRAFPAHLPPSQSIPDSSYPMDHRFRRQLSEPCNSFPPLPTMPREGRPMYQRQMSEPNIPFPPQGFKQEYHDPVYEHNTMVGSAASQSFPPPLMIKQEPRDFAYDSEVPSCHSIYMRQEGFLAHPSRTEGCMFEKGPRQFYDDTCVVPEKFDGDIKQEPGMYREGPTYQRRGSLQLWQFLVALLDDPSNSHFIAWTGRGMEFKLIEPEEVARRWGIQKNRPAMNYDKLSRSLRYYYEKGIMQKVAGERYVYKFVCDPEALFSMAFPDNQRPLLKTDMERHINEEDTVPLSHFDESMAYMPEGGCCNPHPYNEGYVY
# Sequence of ELF4 (Q99607 whole entry): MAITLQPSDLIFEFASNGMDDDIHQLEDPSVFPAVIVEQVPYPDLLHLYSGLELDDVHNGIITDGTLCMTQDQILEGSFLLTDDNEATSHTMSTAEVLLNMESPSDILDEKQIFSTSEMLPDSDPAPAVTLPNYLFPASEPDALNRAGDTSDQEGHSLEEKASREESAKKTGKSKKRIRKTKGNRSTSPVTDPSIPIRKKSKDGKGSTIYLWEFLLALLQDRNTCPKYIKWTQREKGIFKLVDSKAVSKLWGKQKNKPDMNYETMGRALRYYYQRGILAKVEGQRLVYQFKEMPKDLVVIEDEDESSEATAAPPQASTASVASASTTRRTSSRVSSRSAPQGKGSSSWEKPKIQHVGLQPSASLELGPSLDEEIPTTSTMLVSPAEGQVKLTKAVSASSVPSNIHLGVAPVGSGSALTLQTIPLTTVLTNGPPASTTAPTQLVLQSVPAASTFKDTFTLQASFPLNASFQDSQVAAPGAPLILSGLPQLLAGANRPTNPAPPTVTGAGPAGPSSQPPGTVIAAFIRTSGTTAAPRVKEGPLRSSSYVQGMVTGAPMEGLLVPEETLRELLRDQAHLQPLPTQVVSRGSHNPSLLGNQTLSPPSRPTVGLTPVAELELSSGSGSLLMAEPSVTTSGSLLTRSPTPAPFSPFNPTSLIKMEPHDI
Sequence,binding signal [1],binding signal [2],binding signal [3],binding signal [4],binding signal [5],binding signal [6],binding signal [7],binding signal [8],binding signal [9],binding signal [10],binding signal [11],binding signal [12],binding signal [13],binding signal [14],binding signal [15],binding signal [16],binding signal [17],binding signal [18]
GATTCA,"1.08 fold enrichment (6-mer frequency, TF over GST control)","1.08 fold enrichment (6-mer frequency, TF over GST control)","1.13 fold enrichment (6-mer frequency, TF over GST control)","1.14 fold enrichment (6-mer frequency, TF over GST control)","1.15 fold enrichment (6-mer frequency, TF over GST control)","1.24 fold enrichment (6-mer frequency, TF over GST control)","1.08 fold enrichment (6-mer frequency, TF over GST control)","1.26 fold enrichment (6-mer frequency, TF over GST control)","1.13 fold enrichment (6-mer frequency, TF over GST control)","1.15 fold enrichment (6-mer frequency, TF over GST control)","1.06 fold enrichment (6-mer frequency, TF over GST control)","1.19 fold enrichment (6-mer frequency, TF over GST control)","1.18 fold enrichment (6-mer frequency, TF over GST control)","1.12 fold enrichment (6-mer frequency, TF over GST control)","1.09 fold enrichment (6-mer frequency, TF over GST control)","1.05 fold enrichment (6-mer frequency, TF over GST control)","1.2 fold enrichment (6-mer frequency, TF over GST control)","1.13 fold enrichment (6-mer frequency, TF over GST control)"
TCCTGT,"1.85 fold enrichment (6-mer frequency, TF over GST control)","2.04 fold enrichment (6-mer frequency, TF over GST control)","1.14 fold enrichment (6-mer frequency, TF over GST control)","1.87 fold enrichment (6-mer frequency, TF over GST control)","1.65 fold enrichment (6-mer frequency, TF over GST control)","1.56 fold enrichment (6-mer frequency, TF over GST control)","1.71 fold enrichment (6-mer frequency, TF over GST control)","1.78 fold enrichment (6-mer frequency, TF over GST control)","1.16 fold enrichment (6-mer frequency, TF over GST control)","1.89 fold enrichment (6-mer frequency, TF over GST control)","1.6 fold enrichment (6-mer frequency, TF over GST control)","1.88 fold enrichment (6-mer frequency, TF over GST control)","1.84 fold enrichment (6-mer frequency, TF over GST control)","2.32 fold enrichment (6-mer frequency, TF over GST control)","1.89 fold enrichment (6-mer frequency, TF over GST control)","2.35 fold enrichment (6-mer frequency, TF over GST control)","1.89 fold enrichment (6-mer frequency, TF over GST control)","1.84 fold enrichment (6-mer frequency, TF over GST control)"
